Measured values from the supplement of paper PMC6555819.

Tested on: RARa:RXR (NR concentration 270 nM, RXRa partner concentration 90 nM)
Experiment: PBM binding z-score (relative to random genomic background probes); higher = stronger binding; sequences stand for … in GC…GCGATTGACAGCGTAGAATGAAGG
Summary of the method: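 Regression normalization was applied to scanned fluorescence from custom Agilent 4×180K protein-binding microarrays. Before scanning, arrays were incubated 1 h with ligand-free nuclear receptor dimers, and binding was detected with antibodies against each partner (one per run). Binding z-scores use the random background probes as reference.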

Row | Sequence | PBM binding z-score
1 | CTATGTAGGGTAAGGGGGTCATTCAGTTTGAAAG | 5.58
2 | TCGAGAAGGTTACGGGGGCATTCAGGGATGAAGA | 3.78
3 | TCGAGTAGGTTACGGGGGTATTCAGGGATGAAGA | 2.49
4 | CCGAGTAGGTTACGAGGGGGCATTTAGTGCGAAT | 3.03
5 | TCGAGTAGGTTACAGGGGCATTCAGGGATGAAGA | 1.5
6 | CCGAGTAGGTTACGACGGGGCATTCAGTGCGAAT | 1.17
7 | CCGAGTAGGTTACGAGGGGGCATGCAGTGCGAAT | 2.98
8 | CTATGCAGGTTAAGGGGGTCATTCAGTTTGAAAG | 5.93
9 | TCGAGTAGGGTACGGGGGCATTCAGGGATGAAGA | 2.86
10 | CCGAGTAGGTTACGAGCGGGCATTCAGTGCGAAT | 0.0464
11 | CCGAGTAGGTTACGAGGGGGCCTTCAGTGCGAAT | 1.56
12 | TCGAGTAGGTTAGGGGGGCATTCAGGGATGAAGA | 3.47
13 | CTATGTAGGTTAAGGGGTTCATTCAGTTTGAAAG | 3.12
14 | CTATGTAGGTTAAGGGGGTCAATCAGTTTGAAAG | 5.23
15 | CCGAGTAGGTTACGAGGGGGCATTCACTGCGAAT | 2.66
16 | TCGAGTAGGTTACGGGGGCATTCCGGGATGAAGA | 3.14
17 | CTATGTAGTTTAAGGGGGTCATTCAGTTTGAAAG | 5.64
18 | CCGAGTAGGTTACGAGGGGGCAATCAGTGCGAAT | 2.87
19 | CTAGGTAGGTTAAGGGGGTCATTCAGTTTGAAAG | 5.43
20 | CTATGTATGTTAAGGGGGTCATTCAGTTTGAAAG | 5.5

Row | Sequence | PBM binding z-score
21 | CCGAGTAGATTACGAGGGGGCATTCAGTGCGAAT | 1.79
22 | CCGAGTAGGTTACGAGGGGGCACTCAGTGCGAAT | 2.87
23 | CCGAGTAGGTTGCGAGGGGGCATTCAGTGCGAAT | 2.34
24 | TCGAGTTGGTTACGGGGGCATTCAGGGATGAAGA | 2.3
25 | CTACGTAGGTTAAGGGGGTCATTCAGTTTGAAAG | 6.06
26 | CTTTGTAGGTTAAGGGGGTCATTCAGTTTGAAAG | 5.32
27 | CTATGTAGGTTAAGGGGGTCATTAAGTTTGAAAG | 5.37
28 | TCGAGTAGGTTACGGTGGCATTCAGGGATGAAGA | 0.611
29 | CTATGTAGGTTAAGGGGCTCATTCAGTTTGAAAG | 0.505
30 | TCGAATAGGTTACGGGGGCATTCAGGGATGAAGA | 3.69
31 | CTATGTAGGTTAAGGGGATCATTCAGTTTGAAAG | 0.816
32 | CCGAGTAGGTTATGAGGGGGCATTCAGTGCGAAT | 2.87
33 | CAGAGTAGGTTACGAGGGGGCATTCAGTGCGAAT | 2.83
34 | CCGAGTAGGTTACGAGGCGGCATTCAGTGCGAAT | 0.2
35 | CTATGTAGGTTAAGTGGGTCATTCAGTTTGAAAG | 2.23
36 | TCGAGTAAGTTACGGGGGCATTCAGGGATGAAGA | 2.22
37 | TCGAGTAGGTTACGGGGGCATTAAGGGATGAAGA | 2.79
38 | CTATGTAGGTTAAGGGGGTCATCCAGTTTGAAAG | 5.73
39 | TCGAGTAGTTTACGGGGGCATTCAGGGATGAAGA | 2.36
